mHTT-CaM PPI inh: inhibitors of human mutant huntingtin-calmodulin interaction; AlphaScreen His-mHTT/GST-CaM binding, luminescence; inhibition, % at 15 µM; 190,000 tested, 3.6% active; AID 1671202;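 note: 0% = both proteins with DMSO and 100% = one protein alone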
Pf apPOL block: Pf-apPOL DNA polymerase inhibition; inhibition, % at 10 µM; 210,000 tested, 0.25% active; AID 1794808; Recombinant Pf-apPOL, molecular beacon fluorescence, 1.5 h
Starred values were filed as active, the others as inactive; . = no result shown. This excerpt belongs to a sample that is enriched for hits. Cut-off read from the data, not from the text of the source: active = inhibition above about 50%; inactive = the rest.

SMILES | mHTT-CaM PPI inh | Pf apPOL block
COC1CCN(C(=O)Cc2ccc(S(=O)(=O)C(C)C)cc2)CC1 | -11 | -6
COc1cc(C=Nc2ccccc2O)c([N+](=O)[O-])cc1OC | 86* | -6
Cc1cccc(-c2noc(C3CCN(CC(=O)Nc4ccccc4C)CC3)n2)c1 | 2 | 1
COc1ccc(OC)c(C2C=C(c3ccc(Cl)cc3)Nc3nnnn32)c1 (stereo not drawn) | 17 | 0
O=C(NCCN1CCN(c2ccccc2F)CC1)C1(n2cccc2)CCCCC1 | 24 | -9
CC(=O)Nc1ccc2c(c1)ncn2-c1ccccc1 | 3 | 0
O=C(Nc1ccc(F)c(Cl)c1)c1cn(-c2ccc(Cl)cc2)c(=O)c2ccccc12 | -8 | -7
CC(C)N1CCC2(CC1)N=C(c1ccc3c(c1)OCO3)CC(c1ccccc1O)N2 (stereo not drawn) | 8 | 9
COc1ccc(N2C(=O)CSC2c2ccc(Cl)cc2)c(OC)c1 (stereo not drawn) | 30 | 0
Cc1cccc(C(=O)n2cnc3cc(C)c(C)cc32)c1 | -1 | 1
CN(CCCNC(=O)C1CCN(c2ccc(N3CCOCC3)nn2)CC1)C1CCCCC1 | 0 | -5
Cc1cccc(C(=O)N2CCN(C(=O)c3cccc(C)c3)CC2)c1 | -11 | 0
COc1ccc(N2CCN(C(=O)C3c4ccccc4CCN3C(C)=O)CC2)cc1 (stereo not drawn) | 31 | -3
O=[N+]([O-])c1ccc(C2CNC(c3ccccc3)O2)cc1 (stereo not drawn) | -2 | 0
Cc1ccccc1C(=O)N1CCc2c(c(C(=O)NCc3ccc(Cl)cc3)nn2C)C1 | 11 | -4
Cc1ccc(C2CC(c3ccc(F)c(Br)c3)n3nnnc3N2)cc1 (stereo not drawn) | 61* | -6
COCCn1cc2c3c(cccc31)CN(C(=O)c1cccc(Cl)c1)CC2 | 65* | -3
Cc1ccc(NC(=O)C2(S(=O)(=O)c3ccc(Cl)cc3)CC2)cc1F | -22 | 84*
CCN(C(=O)c1noc2c1CC(C)CC2)c1cccc(C)c1 (stereo not drawn) | -5 | 0
COc1ccc(C)cc1NC(=O)N1CCC2(CC1)Nc1ccccc1-n1cccc12 | 36 | 2
Cc1cccc(NC(=O)C2CC(=O)N(CCc3c[nH]c4ccc(Cl)cc34)C2)c1 (stereo not drawn) | 82* | -1
CCCCC1(CO)C(=O)N(c2ccccc2)N(c2ccccc2)C1=O | . | -12
Cc1cc(C)c2nc(C)cc(Nc3ccc(OCc4ccccc4)cc3)c2c1 | 90* | 0
N#Cc1c(-c2ccc3c(c2)OCO3)c(C#N)c2nc3ccccc3n2c1N | 24 | 0
CCOc1ccccc1CN1CCC(c2nc3cccnc3n2CC)C1 (stereo not drawn) | 18 | -5
SMILES | mHTT-CaM PPI inh | Pf apPOL block
N=c1n(Cc2ccccc2)c2ccccc2n1CC(O)COc1ccc(Cl)cc1 (stereo not drawn) | 60* | 7
Cc1nc(Nc2ccc(F)cn2)sc1C(=O)N1CCN(c2ccccc2)CC1 | 68* | -10
COc1ccc(CCN2CC(C(=O)N3CCCCC3)CC2=O)cc1OC (stereo not drawn) | -4 | -3
O=C(Cc1csc(NC(=O)c2ccsc2)n1)Nc1cccnc1 | 1 | -5
Cc1ccc(N=C2C(=O)Nc3ccc(C)c(Br)c32)cc1 | 9 | -3
Fc1ccc(C2=CSC(N=Cc3ccco3)=NN2)cc1 | 68* | 2
COc1ccc(-c2[nH]ncc2-c2cnn(-c3ccccc3)c2)c(O)c1C | 17 | 3
COc1ccc(OCc2noc(CNC(=O)COc3ccc(Cl)cc3Cl)n2)cc1 | -16 | -1
Cc1ccc(CN2C(=O)CCc3c(C)nc(-c4ccncc4)nc32)o1 | 71* | 9
Cc1[nH]nc2c1C(c1ccc3c(c1)OCO3)C(C#N)=C(N)O2 (stereo not drawn) | -4 | -2
Clc1cccc(C2CC(c3ccc(I)cc3)Nc3ncnn32)c1 (stereo not drawn) | 51* | -3
Nc1ccc(Oc2ccc(N)c(N)c2)cc1 | 88* | -10
O=S1(=O)N[C@H](Cc2ccccc2)COc2cccc(N3CCN(Cc4ccccc4F)CC3)c21 | 62* | -6
Cc1cc(C)n2nc(SC(C)C(=O)NCc3ccccc3Cl)nc2n1 (stereo not drawn) | -1 | 60*
O=C(CSc1ccccc1)Nc1nnc(-c2cc(Cl)sc2Cl)o1 | -5 | -2
Cc1nc2c(-c3ccc(Cl)cc3)c(C)nn2c(N)c1-c1ccccc1 | -4 | -5
O=[N+]([O-])c1ccc2nc(Cl)c(Cl)nc2c1 | 30 | .
COc1cccc(C2CC(c3ccc(C)c(C)c3)Nc3ncnn32)c1OC (stereo not drawn) | 53* | -2
CCOc1ccccc1/C=C1/NC(=O)N(Cc2ccc(Br)cc2)C1=O | 2 | -4
C=CCSC1=C(C#N)C(c2cccc(Oc3ccccc3)c2)CC(=O)N1 (stereo not drawn) | 9 | -13
COc1ccccc1N1CCN(c2ncc(C(=O)NC3CCCCC3)c3ccccc23)CC1 | 3 | -2
O=C1CSC(c2ccc(F)c(F)c2)N1c1ccc(F)cc1Cl (stereo not drawn) | -6 | -3
